# Tau fluor counter = counter-screen for tau fibril formation inhibitors; tau K18 P301L Alexa594 fluorescence, heparin fibrillization; Potency, µM (top dose mostly 57.7 µM), for inactives: top-dose activity change, negative = decrease; 280,000 compounds, 0.93% hits; also: nearly all actives have a fitted effect of over 55% in size
#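 Human tau K18 P301L (15 uM unlabeled, 0.24 uM Alexa 594-labeled) in 100 mM sodium acetate pH 7 with 20 uM heparin, 6 hr at 37 C. ThT 30 uM added, 1 hr ambient; Alexa 594 FP and total fluorescence read at 555/632 nm.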
# VDR inhibitor = inhibitors of human vitamin D receptor; P11473; VDR-SRC2-3 peptide fluorescence polarization, 2 h; Potency, µM, for the others: max response, negative = inhibition, actives largely listed as inhibitors; 400,000 compounds, 0.93% hits; AID 504847
# Target sequence (P11473 whole entry, looked up): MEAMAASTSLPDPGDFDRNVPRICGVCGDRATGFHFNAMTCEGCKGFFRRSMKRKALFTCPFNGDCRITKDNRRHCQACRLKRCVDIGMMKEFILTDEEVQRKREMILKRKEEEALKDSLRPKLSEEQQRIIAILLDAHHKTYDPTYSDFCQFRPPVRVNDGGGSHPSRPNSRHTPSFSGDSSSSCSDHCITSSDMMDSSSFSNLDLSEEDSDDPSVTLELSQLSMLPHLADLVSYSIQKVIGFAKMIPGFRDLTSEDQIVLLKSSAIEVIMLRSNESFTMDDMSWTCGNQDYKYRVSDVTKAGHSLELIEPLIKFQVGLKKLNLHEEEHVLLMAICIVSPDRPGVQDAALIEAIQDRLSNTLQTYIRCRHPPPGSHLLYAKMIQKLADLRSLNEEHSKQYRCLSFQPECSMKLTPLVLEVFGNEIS
#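 The screen uses fluorescence polarization to detect compounds that interfere with recruitment of the SRC2-3 coactivator peptide to VDR; plates are read after 2 h at room temperature.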
# Tau fibril ThT = blocks human tau fibril formation measured by thioflavin T; P10636; recombinant tau K18 P301L, heparin-induced fibrillization, ThT fluorescence; Potency, µM (series often up to 57.4 µM), for inactives: top-dose activity, negative = inhibition, usual class: inhibitors; 270,000 compounds, 2.1% hits; AID 1460; also: nearly all actives have a fitted effect of over 55% in size
# Target sequence (P10636 561-689 P618L limits assumed): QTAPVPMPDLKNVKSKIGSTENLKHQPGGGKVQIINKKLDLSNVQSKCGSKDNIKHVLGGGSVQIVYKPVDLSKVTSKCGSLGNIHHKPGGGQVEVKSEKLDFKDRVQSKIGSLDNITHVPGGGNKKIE
#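 Using a mix of unlabeled (15 uM) and Alexa 594-labeled (0.24 uM) tau K18 P301L, heparin-triggered fibrillization over 6 hr at 37 C was scored by ThT fluorescence.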
# PLK1 PBD block = blocks phosphopeptide binding to human PLK1 polo-box domain; Plk1 PBD binding of FITC phosphopeptide, fluorescence polarization; Potency, µM, inactives show max response, negative = inhibition, hits mostly inhibitors; 360,000 compounds, 2.8% hits; P53350; AID 720504; also: series mostly up to about 57 µM; nearly all actives have a fitted effect of over 65% in size
# Tau FP inhib = inhibitors of human tau fibril formation; P10636; K18 P301L tau heparin fibrillization, Alexa594 FP, 6 h; Potency, µM (series often up to 57.7 µM), without a hit: at the highest dose activity, negative = inhibition, actives largely listed as inhibitors; 280,000 compounds, 0.39% hits; AID 1468; also: nearly all actives have a fitted effect of over 55% in size
#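 Compound effects on tau fibrillization are measured by Alexa 594 fluorescence polarization (ex 555, em 632 nm). K18 P301L tau is used at 15 uM with 0.24 uM labeled tracer, and 20 uM heparin induces aggregation over 6 hr at 37 C.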
# Sfp PPTase inh = Sfp phosphopantetheinyl transferase inhibition; Q9F4F7; Biochemical Sfp PPTase activity, qHTS; Potency, µM, for the others: largest response in the series, negative = inhibition, usual class: inhibitors; 310,000 compounds, 3.5% hits;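 also: the enzyme is Sfp with the accession as filed and its product quenches rhodamine fluorescence; 0% = enzyme reaction without inhibitor and -100% = no enzyme wells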
#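 Step 1, compound plus 15 nM Sfp-PPTase, 15 min, room temperature. Step 2, add rhodamine-CoA (5 uM) and BHQ-2-YbbR (12.5 uM). Step 3, read 525/598 nm fluorescence at 0 and 30 min.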
# Starred values were filed as active, the others as inactive; ? = inconclusive; . = no result shown; ! = repeats disagree; [ ] = remark or other dose. Hits are enriched below; roughly 6% of the tested compounds scored in any of these assays. Calls follow the shape of the dose curve; as a rule, active = well fitted curve in the direction sought with a large enough effect; inconclusive = small, poorly fitted or top-dose-only effect, or another doubt; inactive = no such curve, though single readings can be large; an effect the other way counts as inactive or inconclusive. Unless noted, % is scaled to controls: 0 for no effect and ±100 for the full control effect; potency is read from the fitted curve at half-maximal effect.
SMILES,Tau fluor counter,VDR inhibitor,Tau fibril ThT,PLK1 PBD block,Tau FP inhib,Sfp PPTase inh
CC(C)(C)c1ccc(NC(=O)Nc2ccc(OCC(=O)N3CCOCC3)cc2)cc1,20µM*[quencher],16%,-18%,22%,19%,10%
COc1ccc(Cl)cc1C(=O)Nc1ccc(Br)c(C)n1,3%,-15%,2%,24µM*,?,-7%
Cc1ccc2oc(-c3ccc(Cl)c(NC(=O)c4ccc(-c5ccccc5[N+](=O)[O-])o4)c3)nc2c1,-14%,-12%,-15%,.,-8%,.
C=CCN1C(=O)/C(=C/c2ccc(O)cc2)S/C1=N/c1nccs1,3.5µM*[quencher],-4%,?,55%,?,-10%
COCCNCCOc1ccccc1-c1ccccc1,-3%,28%,-2%,-6%,-4%,50µM*
CC1CCC2(CC1)NC(=O)N(CC(=O)Nc1cccc(S(=O)(=O)N3CCCC3)c1)C2=O (stereo not drawn),.,3%,.,-1%,.,.
CC1=NN(c2ccccc2)C(=O)/C1=C/c1c(O)n(-c2ccc(F)cc2)[nH]c1=O,13µM*[quencher],-14%,4.5µM*,?,12%,-15%
O=C1c2[nH]nc(-c3ccccc3)c2C(c2ccccc2)N1c1cccc(C(F)(F)F)c1 (stereo not drawn),?,-4%,-19%,.,?,.
O=C(Nc1nc2c(F)cc(F)cc2s1)c1ccc(S(=O)(=O)N2CCc3ccccc32)cc1,-21%,4%,-2%,.,14µM*,.
Cc1ccccc1C(=O)Nc1nnc(S(=O)(=O)N2CCCCCC2)s1,-29%,-9%,14µM*,-14%,-6%,21%
C=CCn1c(N)c(C(=O)NCCC2=CCCCC2)sc1=S,?,?,?,7.5µM*,3%,25µM*
CCCCCCCCSc1nnc2[nH]c(=O)cc(N)n12,-3%,?,2%,3.4µM*,8%,5%
CCOC(=O)c1sc(N(Cc2ccccc2)C(=O)COC(=O)c2ccc(O)cc2)nc1C,?,6%,-3%,0%,14µM*,-4%
Cc1cc(C)c2cc(C)c(SCC(=O)NCc3ccco3)nc2c1,-13%,38%,-20%,-19%,9%,4%
COc1ccc(C(=O)Nc2ccc(Cl)c(S(=O)(=O)Nc3ccccc3OC)c2)cc1,?,-12%,7%,2%,?,15%
Cc1ccc(OCCOCCN2CCCCC2)c([N+](=O)[O-])c1,-5%,-1%,-13%,-5%,4%,56µM*
CCCNC(=O)c1cc(OC)c(OC)cc1[N+](=O)[O-],-1%,-5%,-3%,-1%,-4%,22%
COc1ccc(NC(=O)CSc2nc(O)cc(=O)[nH]2)c(OC)c1,-2%,?,?,24µM*,-8%,6%
Cc1ccccc1NC(=O)CSc1nccn1C,0%,5%,-2%,.,-1%,.
Cn1c(N)c(C#N)c2c(c1=S)CSC(C)(C)C2,-24%,-15%,?,-27%,2%,79µM*
O=c1cc(-c2ccc(F)cc2)[nH][nH]1,-12%,?,?,4%,?,3%
Oc1[nH]c2ccc(Br)cc2c1N=NC(=S)NCC1CCCO1 (stereo not drawn),14µM*[quencher],-10%,16µM*,?,6%,-11%
O=[N+]([O-])c1cc2c(cc1C=Nc1ccccc1)OCO2,-17%,?,?,?,-8%,6%
Cc1ccc(S(=O)(=O)CCc2nc3ccccc3s2)cc1,-11%,-1%,-13%,24µM*,6%,?
O=C(NN=Cc1ccccc1O)c1cccc([N+](=O)[O-])c1,.,-2%,.,-13%,.,.
SMILES,Tau fluor counter,VDR inhibitor,Tau fibril ThT,PLK1 PBD block,Tau FP inhib,Sfp PPTase inh
CCOc1ccc2c(c1)c(=O)c(C(=O)c1ccc(CC)cc1)cn2CC(=O)Nc1cccc(Cl)c1,-16%,-6%,-7%,.,-7%,.
COCC(=O)Nc1ccc(OC)c(Cl)c1,9%,-10%,0%,-8%,2%,6%
CC1=NN(c2ccc(C)c(C)c2)C(=O)/C1=C/c1ccc2c(c1)n(C)c(=O)n2C,-5%,?,-18%,?,12%,7%
O=C(O)c1[nH]c2ccccc2c1C(c1cc(Br)ccc1O)c1c(C(=O)O)[nH]c2ccccc12,.,?,.,17µM*,.,8%
COc1cc(C=C2C(=O)OC(c3ccccc3)OC2=O)cc(Br)c1O (stereo not drawn),-3%,-8%,-1%,?,-1%,2%
COc1ccc(N2C(=O)C(Cl)=C(Nc3ccccc3O)C2=O)cc1,?,-28%,10µM*,12µM*,?,45µM*
Cc1cccc(Cc2c(C)nc3nc(SCC(=O)NC4CCCCC4)nn3c2C)c1,-2%,9%,-8%,.,1%,.
CN(C)c1nc(=NCc2ccco2)ss1,-13%,28µM*,8.9µM*,2.7µM*,14µM*,0.5µM*
CCOC(=O)c1sc2ccccc2c1S(=O)(=O)Nc1ccc(CC)cc1,-29%,1%,-3%,.,-9%,.
O=C(Cn1c(=O)oc2ccccc21)Nc1n[nH]c(=S)s1,-13%,?,-14%,?,-2%,32µM*
COc1ccccc1NC(=O)CN1C(=O)NC2(CCCc3ccccc32)C1=O (stereo not drawn),.,-15%,.,-12%,.,.
O=C(Nc1ccccc1)Nc1csc2ccccc12,11µM*[quencher],6%,?,1%,?,50µM*
CC(NC(=O)Nc1ccc(O)cc1)(C(F)(F)F)C(F)(F)F,?,-9%,22µM*,-4%,?,-4%
COc1ccc(CCNC(=O)CSc2ccccc2)cc1OC,-18%,-6%,-16%,-1%,-3%,4%
Cc1cccc(CN2CCN(C(C)C(=O)NC(C)c3ccccc3)CC2)c1 (stereo not drawn),.,36%,.,5%,.,63µM*
O=C(Nc1sc2c(c1C(=O)c1ccc(Cl)cc1)CCCC2)c1cccnc1,?,9%,?,-5%,-12%,32µM*
N#CC1=C(N)C(C#N)(C#N)C(c2ccc[nH]2)C2CCCC=C12 (stereo not drawn),?,-32%,14µM*,-13%,?,56µM*
Cc1c(CN(C)C)c2c(n1C)C(=O)c1ccc(Br)cc1-2,-7%,-9%,?,-1%,7%,11%
Cc1csc(CN(C)C(=O)CC2C(=O)NCCN2Cc2ccc(Cl)c(F)c2)n1 (stereo not drawn),.,-16%,.,-16%,.,1%
Cc1cccc(C)c1NC(=O)C1(C)CSCC(=O)N1Cc1ccco1 (stereo not drawn),.,.,.,-5%,.,.
CC(=O)C[C@H]1SC[C@@H](C(C)C)N1S(=O)(=O)c1ccc(C)cc1,.,.,.,-4%,.,.

# Screening data from PubChem.
